Assay results as given in PubChem BioAssay AID1159580 (chemical genetic matrix, 2015).
Where “and” joins values, the source holds several entries; their conditions need not be identical. Equal values may be shown once. Hit rate of the full screen: of about 5,500 compounds, about 2,000 (36%) were called active. Inconclusive results (about 18%) are left out. No stated cut-off is given here; in the data, active means normalized growth mostly below about 0.91 (no sharp cut-off); inconclusive means no clear call, values can overlap the other calls; inactive means mostly above about 0.92. This is one part of the list.

Assay: chemical genetic growth profiling, strain panel (AID 1159580);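 further: tested at 20 µM; growth read once vehicle control cultures reached saturation at 30 °C; 1 = growth at the plate median or of vehicle wells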
Details: S. cerevisiae deletion strains, growth OD

Measured: normalized growth

O=c1ccc2cc(O)c(O)cc2o1
inactive: locus YAL013W, strain DEP1, stronger effect = lower value 1.01 | locus YAL021C, strain ccr4, stronger effect = lower value 1.01 | locus YAL026C, strain drs2, stronger effect = lower value 0.992 | locus YAL030W, strain snc1, stronger effect = lower value 1.03 | locus YBL061C, strain skt5, stronger effect = lower value 1 | locus YBR009C, strain hhf1, stronger effect = lower value 1.03 | locus YBR021W, strain FUR4, stronger effect = lower value 0.974 | locus YBR023C, strain chs3, stronger effect = lower value 1 | locus YBR171W, strain sec66, stronger effect = lower value 1 | locus YBR229C, strain ROT2, stronger effect = lower value 1.01 | locus YBR231C, strain swc5, stronger effect = lower value 0.966 | locus YBR279W, strain paf1, stronger effect = lower value 1.01 | locus YCL011C, strain gbp2, stronger effect = lower value 1.03 | locus YCL016C, strain dcc1, stronger effect = lower value 1 | locus YCL029C, strain bik1, stronger effect = lower value 0.989 | locus YCL061C, strain MRC1, stronger effect = lower value 1 | locus YCL069W, strain vba3, stronger effect = lower value 0.999 | locus YCR088W, strain abp1, stronger effect = lower value 1.01 | locus YDL005C, strain med2, stronger effect = lower value 1.02 | locus YDL035C, strain GPR1, stronger effect = lower value 0.999 | locus YDL040C, strain nat1, stronger effect = lower value 1.02 | locus YDL074C, strain BRE1, stronger effect = lower value 1 | locus YDL101C, strain DUN1, stronger effect = lower value 1.01 | locus YDL185W, strain tfp1, stronger effect = lower value 0.987 | locus YDL192W, strain arf1, stronger effect = lower value 0.991 | locus YDR001C, strain nth1, stronger effect = lower value 0.994 | locus YDR069C, strain doa4, stronger effect = lower value 1.03 | locus YDR101C, strain arx1, stronger effect = lower value 0.98 | locus YDR137W, strain rgp1, stronger effect = lower value 0.913 | locus YDR159W, strain sac3, stronger effect = lower value 0.968 | locus YDR162C, strain NBP2, stronger effect = lower value 1.01 | locus YDR195W, strain ref2 1.01 | locus YDR297W, strain sur2, stronger effect = lower value 1.01 | locus YDR318W, strain mcm21, stronger effect = lower value 0.996 | locus YDR334W, strain swr1, stronger effect = lower value 1 | locus YDR335W, strain msn5, stronger effect = lower value 0.99 | locus YDR388W, stronger effect = lower value 0.996 | locus YDR392W, strain spt3, stronger effect = lower value 1.01 | locus YDR502C, strain sam2, stronger effect = lower value 0.997 | locus YEL003W, strain gim4, stronger effect = lower value 1.03 | locus YEL037C, strain rad23, stronger effect = lower value 1 | locus YEL061C, strain CIN8 (second series), stronger effect = lower value 0.997 | locus YEL061C, strain CIN8, stronger effect = lower value 1.01 | locus YER015W, strain faa2, stronger effect = lower value 0.993 | locus YER016W, strain bim1, stronger effect = lower value 0.975 | locus YER110C, stronger effect = lower value 0.991 | locus YER111C, strain swi4, stronger effect = lower value 0.99 | locus YER155C, strain BEM2 (second series), stronger effect = lower value 1.1 | locus YER155C, strain BEM2, stronger effect = lower value 1 | locus YER167W, strain BCK2, stronger effect = lower value 1.01 | locus YFR010W, strain ubp6, stronger effect = lower value 1 | locus YGL078C, strain dbp3, stronger effect = lower value 0.984 | locus YGL086W, strain mad1, stronger effect = lower value 0.987 | locus YGL167C, strain pmr1, stronger effect = lower value 0.998 | locus YGL173C, strain kem1, stronger effect = lower value 0.975 | locus YGL227W, strain vid30, stronger effect = lower value 0.999 | locus YGL240W, strain doc1, stronger effect = lower value 1.05 | locus YGL248W, strain PDE1, stronger effect = lower value 1.01 | locus YGL253W, strain hxk2, stronger effect = lower value 0.984 | locus YGR078C, strain PAC10, stronger effect = lower value 1.01 | locus YGR135W, strain pre9, stronger effect = lower value 0.987 | locus YGR252W, strain gcn5, stronger effect = lower value 0.942 | locus YHR013C, strain ard1, stronger effect = lower value 1.01 | locus YHR027C, strain rpn1, stronger effect = lower value 0.973 | locus YHR030C, strain SLT2, stronger effect = lower value 1.01 and 0.971 | locus YHR079C, strain IRE1 (second series), stronger effect = lower value 0.99 | locus YHR079C, strain IRE1, stronger effect = lower value 0.976 | locus YHR094C, strain hxt1, stronger effect = lower value 0.996 | locus YHR129C, strain ARP1, stronger effect = lower value 1.01 | locus YHR142W, strain chs7, stronger effect = lower value 0.979 | locus YHR200W, strain rpn10, stronger effect = lower value 0.99 | locus YIL066C, strain RNR3, stronger effect = lower value 1.01 | locus YIL073C, strain SPO22, stronger effect = lower value 0.976 | locus YIL125W, strain kgd1, stronger effect = lower value 0.984 | locus YIR030C, strain dcg1, stronger effect = lower value 0.996 | locus YJL092W, strain hpr5, stronger effect = lower value 1.01 | locus YJL095W, strain BCK1 (second series), stronger effect = lower value 1.02 | locus YJL095W, strain BCK1, stronger effect = lower value 1.02 and 0.993 | locus YJL115W, strain asf1, stronger effect = lower value 1.01 | locus YJL129C, strain trk1, stronger effect = lower value 0.973 | locus YJL134W, strain LCB3, stronger effect = lower value 1.02 | locus YJL154C, strain vps35, stronger effect = lower value 1.01 | locus YJL164C, strain tpk1, stronger effect = lower value 1.02 | locus YJL166W, strain qcr8, stronger effect = lower value 1.02 | locus YJL168C, strain set2, stronger effect = lower value 0.985 | locus YJL187C, strain SWE1 (second series), stronger effect = lower value 1.02 | locus YJR043C, strain POL32, stronger effect = lower value 1.02 | locus YJR066W, strain TOR1, stronger effect = lower value 0.978 | locus YKL009W, strain mrt4, stronger effect = lower value 1.01 | locus YKL068W, stronger effect = lower value 1 | locus YKL085W, strain MDH1 (second series), stronger effect = lower value 1 | locus YKL085W, strain MDH1, stronger effect = lower value 1 | locus YKL160W, strain elf1, stronger effect = lower value 0.961 | locus YKL190W, strain CNB1, stronger effect = lower value 1.01 | locus YKR001C, strain vps1, stronger effect = lower value 0.953 | locus YKR026C, strain gcn3, stronger effect = lower value 0.997 | locus YKR091W, strain srl3, stronger effect = lower value 1 | locus YLL001W, strain dnm1, stronger effect = lower value 1.02 | locus YLL026W, stronger effect = lower value 0.999 | locus YLL041C, strain sdh2, stronger effect = lower value 0.995 | locus YLR027C, strain aat2, stronger effect = lower value 1 | locus YLR039C, strain RIC1, stronger effect = lower value 1 | locus YLR058C, strain SHM2, stronger effect = lower value 1.02 | locus YLR102C, strain apc9, stronger effect = lower value 0.987 | locus YLR113W, strain HOG1, stronger effect = lower value 0.957 | locus YLR221C, strain rsa3, stronger effect = lower value 1.02 | locus YLR258W, strain gsy2, stronger effect = lower value 0.994 | locus YLR262C, strain YPT6 (second series), stronger effect = lower value 1.05 | locus YLR262C, strain YPT6, stronger effect = lower value 1.01 | locus YLR268W, strain sec22, stronger effect = lower value 0.972 | locus YLR320W, strain mms22, stronger effect = lower value 1.04 | locus YLR330W, strain CHS5, stronger effect = lower value 1.02 | locus YLR342W, strain FKS1 (second series), stronger effect = lower value 0.965 | locus YLR342W, strain FKS1, stronger effect = lower value 1.02 | locus YLR357W, strain rsc2, stronger effect = lower value 0.994 | locus YLR370C, strain arc18, stronger effect = lower value 1.01 | locus YLR371W, strain rom2, stronger effect = lower value 0.982 | locus YLR384C, strain iki3, stronger effect = lower value 1 | locus YLR418C, strain cdc73, stronger effect = lower value 0.953 | locus YML016C, strain PPZ1, stronger effect = lower value 1.02 | locus YML032C, strain rad52, stronger effect = lower value 1 | locus YML120C, strain ndi1, stronger effect = lower value 1.01 | locus YML124C, strain tub3, stronger effect = lower value 0.996 | locus YMR058W, strain fet3, stronger effect = lower value 0.97 | locus YMR078C, strain ctf18, stronger effect = lower value 0.989 | locus YMR125W, strain sto1, stronger effect = lower value 1.02 | locus YMR129W, stronger effect = lower value 1 | locus YMR205C, strain PFK2, stronger effect = lower value 1.02 | locus YMR223W, strain ubp8, stronger effect = lower value 0.985 | locus YMR231W, strain pep5, stronger effect = lower value 1 | locus YMR263W, strain SAP30, stronger effect = lower value 1 | locus YMR307W, strain GAS1, stronger effect = lower value 0.983 | locus YNL067W, strain RPL9B, stronger effect = lower value 0.989 | locus YNL071W, strain lat1, stronger effect = lower value 1.01 | locus YNL183C, strain NPR1, stronger effect = lower value 0.921 | locus YNL209W, strain ssb2, stronger effect = lower value 1 | locus YNL233W, strain BNI4, stronger effect = lower value 1.01 | locus YNL248C, strain rpa49, stronger effect = lower value 1.03 | locus YNL250W, strain rad50, stronger effect = lower value 1.01 | locus YNL271C, strain bni1, stronger effect = lower value 0.99 | locus YNL298W, strain CLA4, stronger effect = lower value 0.994 | locus YNL307C, strain MCK1, stronger effect = lower value 0.984 | locus YNL322C, strain KRE1 (second series), stronger effect = lower value 1 | locus YNL322C, strain KRE1, stronger effect = lower value 1.01 | locus YNR049C, strain mso1, stronger effect = lower value 1.01 | locus YNR052C, strain pop2, stronger effect = lower value 0.983 | locus YOL006C, strain TOP1, stronger effect = lower value 1.01 | locus YOL012C, strain htz1 0.571 | locus YOL147C, strain pex11, stronger effect = lower value 0.997 | locus YOR001W, strain rrp6, stronger effect = lower value 1.03 | locus YOR061W, strain CKA2, stronger effect = lower value 1.02 | locus YOR069W, strain VPS5, stronger effect = lower value 1.01 | locus YOR070C, strain gyp1, stronger effect = lower value 1 | locus YOR080W, strain dia2, stronger effect = lower value 1 | locus YOR083W, strain WHI5, stronger effect = lower value 0.942 | locus YOR106W, strain vam3, stronger effect = lower value 0.913 | locus YOR136W, strain idh2, stronger effect = lower value 0.993 | locus YOR144C, strain elg1, stronger effect = lower value 0.983 | locus YOR184W, strain ser1, stronger effect = lower value 0.992 | locus YOR231W, strain MKK1, stronger effect = lower value 0.98 | locus YOR265W, strain rbl2, stronger effect = lower value 0.989 | locus YOR270C, strain vph1, stronger effect = lower value 1.06 | locus YOR290C, strain snf2, stronger effect = lower value 1 | locus YOR316C, strain cot1, stronger effect = lower value 0.998 | locus YPL051W, strain arl3, stronger effect = lower value 1 | locus YPL055C, strain LGE1, stronger effect = lower value 0.99 | locus YPL078C, strain atp4, stronger effect = lower value 0.986 | locus YPL106C, strain sse1, stronger effect = lower value 0.983 | locus YPL240C, strain hsp82, stronger effect = lower value 1 | locus YPL256C, strain CLN2, stronger effect = lower value 1 | locus YPR119W, strain clb2, stronger effect = lower value 0.994 | locus YPR141C, strain kar3, stronger effect = lower value 0.993 | locus YPR163C, strain tif3, stronger effect = lower value 1 | locus YPR167C, strain met16, stronger effect = lower value 0.993 | strain wtn01, stronger effect = lower value 0.979
